Test results taken from PubChem BioAssay AID1259336 (Sattelle Laboratory, UCL Respiratory, Division of Medicine, …, 2017).
A number with no mark means an inactive call. Activity calls are given as the source filed them. No stated cut-off is given here; in the data, active means log2 fold change growth below about -1.8; inactive means the rest.

Assay: C. elegans growth inhibition, whole organism, log2 fold change (AID 1259336);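 further: growth scored by imaging after five days at 20 °C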
Details: anthelmintic screen, stronger effect = lower value
For `CC(C)(C)C(O)C(Oc1ccc(-c2ccccc2)cc1)n1cncn1` (centres undefined), the log2 fold change growth was -0.263. `CO[C@@H]1CN(c2ccc(C#CC3(O)CN4CCC3CC4)c(Cc3ccccc3)n2)C[C@H]1O` (some centres undefined) gave a log2 fold change growth of -0.086. With `Cc1cccc(C(=O)Nc2ccnc(N(C)C3CCN(CC(C)C)CC3)c2)c1` the log2 fold change growth was 0.418. Molecule `CC1(C)OB(O)c2ccc(C3=NO[C@](c4cc(Cl)c(F)c(Cl)c4)(C(F)(F)F)C3)cc21` has a log2 fold change growth of -2.88. Work on `Nc1c2c(nc3sc4c(c13)CCCC4)CCCC2` yielded a log2 fold change growth of -0.177. Molecule `Cc1nn(Cc2ccccc2)c(Cl)c1C(=O)NC1CCCCCC1` has a log2 fold change growth of 0.0333. Molecule `CO/N=C(/C(=O)OC)c1ccccc1CO/N=C(/C)c1cccc(C(F)(F)F)c1` has a log2 fold change growth of -0.187. `O=C1O[C@@H](COc2ccon2)CN1c1cc(F)c(C2=CCN(Cc3ccccc3)CC2)c(F)c1` gave a log2 fold change growth of 0.114. `CC1COC(Cn2cncn2)(c2ccc(Oc3ccc(Cl)cc3)cc2Cl)O1` (centres undefined) gave a log2 fold change growth of -0.72. In the case of `CCc1nn(C)c(C(=O)NCc2ccc(Oc3ccc(C)cc3)cc2)c1Cl`, the log2 fold change growth was -10.9 (active). For `Cc1cc(C2=NO[C@](c3cc(Cl)c(F)c(Cl)c3)(C(F)(F)F)C2)ccc1C(=O)NCc1ccc2c(c1)C(C)(C)OB2O`, the log2 fold change growth was -0.268. Work on `Cc1nn(C)c(C)c1NS(=O)(=O)c1c(Cl)cc(-c2ccnc(N3CCNCC3)c2)cc1Cl` yielded a log2 fold change growth of -0.0922. With `CO/C=C(\C(=O)OC)c1ccccc1Oc1cc(Oc2ccccc2C#N)ncn1` the log2 fold change growth was -0.352. `O=C1O[C@@H](CO)CN1c1cc(F)c(C2=CCN(Cc3ccccc3)CC2)c(F)c1` showed a log2 fold change growth of 0.141.
